Screening results from PubChem.
Only some compounds are listed: those with a hit (about 7.8% of all), similar ones and a draw of the others.
HCV inhibitor: blocks hepatitis C virus; Huh7.5.1 HCVcc-Cre infection, luciferase reporter, 44 h; Potency, µM (top dose mostly 41.8 µM), inactives show at the top dose activity change, negative = inhibition, usual class: inhibitors; 340,000 tested, 3.4% active; AID 651820; active means well fitted inhibition curve with a large enough effect; inconclusive means small, poorly fitted or top-dose-only effect, or another doubt; inactive means no such curve, though single readings can be large or run the other way; further: potency means the concentration at half of the fitted maximal effect
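After 44 h co-culture of compound, cells and HCVcc-Cre (~0.5 moi), substrate is added for 15 min at room temperature and luciferase measured over 15 sec. Cells were seeded at 1,000/well and pre-cultured 4 h.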
MARV entry inh: Marburg virus entry inhibition; Potency, µM (doses to about 37.8 µM), for inactives: at the top dose activity change, negative = inhibition, hits mostly inhibitors; 300,000 tested, 1.8% active; Marburg virus pseudotyped entry inhibition, cell reporter; AID 540276; calls by dose curve; tested in HEK293 cells; further: potency means the concentration at half of the fitted maximal effect
VACV mCherry inh: vaccinia inhibition (mCherry reporter) | Vaccinia virus mCherry reporter infection, fluorescence | Potency, µM (titrated, usually from 36.5 µM), for the others: top-dose activity change, negative = inhibition, hits mostly inhibitors | 310,000 tested, 0.63% active; calls by dose curve; tested in A549 cells; further: potency means the concentration at half of the fitted maximal effect; nearly all actives have a fitted effect of over 35% in size
HCMV inh: blocks human cytomegalovirus replication; HFF cells, HCMV-luciferase reporter, 72 h; hits give low values; activity change, negative = inhibition, % at 57.5 µM; 410,000 tested, 4.5% active; in the data active means activity change below about -60%; inconclusive means no clear call, values can overlap the other calls; inactive means above about -39%
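Compounds were evaluated in HFFs infected with an HCMV luciferase reporter virus (MOI 1 PFU/cell). Luciferase in lysates collected 72 h post infection served as the replication measure.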
VACV Venus inh: inhibitors of vaccinia virus (Venus reporter); Vaccinia virus Venus reporter expression, fluorescence; Potency, µM (doses to about 36.5 µM), without a hit: top-dose activity change, negative = inhibition, most hits filed as inhibitors; 330,000 tested, 0.46% active; calls by dose curve; tested in A549 cells; further: potency means the concentration at half of the fitted maximal effect; nearly all actives have a fitted effect of over 30% in size
Lassa entry inh: Lassa virus entry inhibition | Lassa virus pseudotype entry inhibition, cell reporter | Potency, µM (series often up to 37.9 µM), for the others: top-dose activity change, negative = inhibition, actives largely listed as inhibitors | 300,000 tested, 1.2% active | AID 540256; calls by dose curve; tested in HEK293 cells; further: potency means the concentration at half of the fitted maximal effect; nearly all actives have a fitted effect of over 50% in size
Starred values were filed as active, the others as inactive; i = inactive; ? = inconclusive; . = no result given; ! = not confirmed by another sample; [ ] = dose if it differs, or a comment. On the % scale 0 is the no-effect control and ±100 the full control effect.

SMILES	HCV inhibitor	MARV entry inh	VACV mCherry inh	HCMV inh	VACV Venus inh	Lassa entry inh
COc1cccc(NC(=O)c2cc3c(=O)n(C)c4ccccc4c3n2C)c1	.	14.7%[46.1 µM]	1.6%	-8.3	-0.4%	26.7%[46.1 µM]
COc1ccc(CCNC(=O)C2CC(=O)N(c3ccc(C(C)(C)C)cc3)C2)cc1OC (stereo not given)	-27.8%	.	.	-93.7*	.	.
Cc1cc(C)cc(NS(=O)(=O)CCCS(=O)(=O)Nc2cc(C)cc(C)c2)c1	-20.3%	?	-17.1%	2.1	?	?
O=C(/C=C/c1ccco1)Nc1ccc(Cl)c(S(=O)(=O)N2CCOCC2)c1	10µM*	.	.	-69.4*	.	.
COc1ccc(C(CNc2ccc(S(=O)(=O)N3CCCC3)cc2[N+](=O)[O-])N2CCCC2)cc1 (stereo not given)	?	?	-15.2%	-38.6	-9.5%	?
COc1ccc(NC(=O)CSc2nc3c(sc4ccccc43)c(=O)n2CCCN2CCCC2)cc1	2.51µM*	.	.	.	.	.
O=C(COC(=O)c1ccc2[nH]c3c(c2c1)CCCC3)Nc1ccccc1	12.6µM*	-14.9%	-11.3%	1.9	0.3%	?
CSc1ccc(Cl)c(C(=O)Nc2ccc(Cl)cn2)c1	-19.1%	?	-12.5%	?	-12.9%	-10.8%[46.1 µM]
COc1ccc(-c2csc(Nc3ccccc3)n2)cc1	14.1µM*	?	-16.5%	-8.9	-4.9%	?
O=C(Nc1ccc(Oc2ccccc2)cc1)C1CCN(c2c3c(nc4ncnn24)CCC3)CC1	25.1µM*	?	.	-100.8*	.	20.6µM*
COc1cc(N2CCN(C(C)C)CC2)ccc1Nc1nc(Nc2ccc(F)cc2C(N)=O)c2cc[nH]c2n1	.	.	.	.	.	25µM*
Cc1ccc(NC(=S)Nc2ccc(C(C)C)cc2)cc1S(=O)(=O)N1CCCCCC1	6.31µM*	?	?	-99.0*	?	?
COc1ccc(NC(=O)Nc2cc(C)ccc2OC)cc1	?	-0.3%	.	-10.4	.	-3.7%
COc1cc2c(cc1NC(=O)CSc1ccc(C)cc1)oc1ccccc12	10µM*	?	.	20.0	.	1.7%
O=C(CN1CCC(n2nnc3cc(F)ccc32)CC1)Nc1ccccc1N1CCOCC1	-8.7%	13µM*!	-23.8%	?	-13.8%	-3.2%
CCOc1ccc(CNC(=O)c2ccccc2NC(=O)c2nsc3ccccc23)cc1	.	.	-20.6%	124.6	?	-16.1%[46.1 µM]
O=C(c1ccncc1)N1CCCC(N2CCN(c3cccc(C(F)(F)F)c3)CC2)C1 (stereo not given)	6.7%	.	.	-31.0	.	.
CCCNS(=O)(=O)c1ccc(CCC(=O)N2CCN(c3ccc(F)cc3)CC2)cc1	?	-33.2%	-6.6%	-65.4*	-19.6%	3.9%
O=C(CCC1N=C2c3ccccc3N=C(SCc3ccc(F)cc3)N2C1=O)N1CCN(c2ccccc2)CC1 (stereo not given)	.	24.9%[46.1 µM]	-13.3%	-17.8	-9.9%	11.8%[46.1 µM]
C[C@H]1[C@@H](NC(=O)Nc2cccc(C#N)c2)CC[C@@]23CCCN2C(=O)CCC[C@@H]13	.	.	.	11.8	.	.
COc1ccc(/C=C/C(=O)CC(O)(c2ccccc2)C(F)(F)F)cc1 (stereo not given)	-11.6%	?	-25.5%	-100.4*	-29.1%	?
O=C(NNc1nc2c(F)cc(F)cc2s1)c1ccccc1	13.8%	?	-19.4%	-69.7*	-7.5%	5.4%[46.1 µM]
CC(C)N(C(=O)[C@H]1CC(CC(=O)NCCC2=CCCCC2)C(=O)N2CCc3c([nH]c4ccccc34)[C@]12C)C(C)C (stereo not given in full)	0.562µM*	.	-12.0%	-3.3	-11.3%	.
Cc1ccc(CN2C(=O)N(c3ccc(C)c(Cl)c3)S(=O)(=O)c3ccccc32)cc1	.	.	-22.2%	-32.1	-16.6%	2.4%[46.1 µM]
O=S(=O)(Nc1ccc(C(O)(C(F)(F)F)C(F)(F)F)cc1)c1cccc2cccnc12	.	.	14.1%	-11.6	-7.1%	.
SMILES	HCV inhibitor	MARV entry inh	VACV mCherry inh	HCMV inh	VACV Venus inh	Lassa entry inh
CC1(C)CC(=O)c2cc(OCC(=O)NCCCN3CCN(c4ccc(F)cc4)CC3)ccc2O1	10µM*	23.1µM*	.	?	.	?
Cc1ccc(C)c(C(=O)CSc2nc3ccccc3c(=O)[nH]2)c1	14.8%	-23.2%[46.1 µM]	-28.6%	-66.2*	-25.9%	-12.7%
O=C(/C=C/c1ccc(Cl)cc1Cl)Nc1cccc(S(=O)(=O)NC2=NCCCCC2)c1	?	1.6%	?	23.3	-26.2%	-20.4%
COc1ccc(NC(=O)CSc2nnc3c(n2)[nH]c2ccc(S(=O)(=O)N(C)C)cc23)c(OC)c1	.	.	-20.2%	.	-20.1%	.
CC1CN(C(=O)c2cccc(COc3ccc(Br)cc3)c2)CC(C)O1 (stereo not given)	?	?	-32.0%	-77.7*	-25.8%	?
CC(C)NC(=O)C1CC(=O)N(CCc2ccc(F)cc2)C1 (stereo not given)	.	.	i	-3.8	3.5%	.
CC(C)C[C@H]1CNC(=S)N1C[C@H]1CCCN1C[C@H](Cc1ccc(O)cc1)N1C[C@H](Cc2ccccc2)N(CCc2ccccc2)C1=S	.	.	8.0%	-11.3	-17.5%	.
COc1cc(=O)n2c(c1C(=O)NC(C)c1ccco1)CCN(C(=O)c1ccccc1SC)CC2 (stereo not given)	.	.	i	.	0.0%	.
COc1cccc(NC(=O)CN(CCc2ccccc2)S(=O)(=O)c2ccc(Cl)cc2)c1	.	.	-0.2%	2.8	10.6%	-22.2%[46.1 µM]
CCCCCc1c2c(cc(O)c1C(=O)O)OC(=O)c1c(cc(OC)cc1C(=O)CCCC)O2	7.9%	.	i	.	0.0%	.
CCOC(=O)c1ccc(N2C(=O)c3[nH]nc(-c4ccc(OC)cc4)c3C2c2cccc(O)c2)cc1 (stereo not given)	.	?	?	-106.8*	-24.9%	?
c1cncc(-c2nc(NCCN3CCOCC3)c3ccccc3n2)c1	.	.	16.4%	.	18.9%	.
Cn1c(NCC(O)c2ccccc2)nc2c1c(=O)n(Cc1ccc(Cl)cc1)c(=O)n2C (stereo not given)	?	-6.7%	.	-19.6	?	-16.7%
CN1CCN(CCCNC(=O)c2ccc3c(=O)n(CCc4ccccc4)c(=O)[nH]c3c2)CC1	-39.1%	?	-0.4%	-18.6	-9.6%	0.1%
COc1ccc(C)cc1NC(=O)Nc1ccccc1	3.16µM*	0.0%	.	40.5	-23.5%	0.7%
Cn1c2ccccc2c2cnn(CC(=O)Nc3ccccc3C(F)(F)F)c(=O)c21	.	5.4%[46.1 µM]	-8.0%	19.6	-1.1%	?
COc1cc(=O)n2c(c1C(=O)N(C)Cc1nonc1C)CCN(C(=O)c1cc(C)cc(C)c1)CC2	.	.	-8.0%	.	-16.0%	.
CC1CC(C)(C)N(C(=O)CSc2ccc(-c3ccc(F)cc3)nn2)c2ccccc21 (stereo not given)	-2.7%	?	-11.2%	-86.6*	?	-14.4%
CN(C)c1ccc(CNc2nc(-c3ccco3)nn2S(=O)(=O)c2ccc3ccccc3c2)cc1	.	23.4%[46.1 µM]	-5.5%	93.9	3.7%	-2.5%[46.1 µM]
